In PubChem BioAssay:
Active and inactive are the calls of the source. Unless noted, the rule behind the calls is not given here.

Experiments:
[1] = system: Wnt5a (protein binding on small-molecule microarray); experiment: Wnt5a binders on small-molecule microarray, primary screen, biophysical, 635/667 nm fluorescence (AID 1142); settings: 635 nm fluorescence, higher = more signal;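 note: fluorescence read at 667 nm with signal to noise per printed feature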
[2] = cell viability in Huh7 cells, primary screen, cytotoxicity control for HCV replication inhibitor project, CellTiter-Glo luminescence, basal, 48 h (AID 1143); settings: Huh7 HCV replicon, higher = more signal, called active from +8 up or from −8 down;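 note: Huh7 hepatoma cells carrying a hepatitis C replication reporter with no stimulus; test concentration not given here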
[3] = P. aeruginosa biofilm formation inhibitors, primary screen, PAO1 strain, BacTiter-Glo luminescence, LB-PBS (AID 1144); settings: 12 h, higher = more signal
[4] = CREB reporter modulators without forskolin, primary screen, cell-based, PC12, CRE-LacZ reporter, unstimulated (AID 1145); settings: no forskolin, luminescence, 4.5 h, higher = more signal, called active from +8 up or from −8 down
[5] = CREB reporter modulators under forskolin, primary screen, cell-based, PC12, CRE-LacZ reporter, forskolin-stimulated (AID 1146); settings: luminescence, 4.5 h, higher = more signal, called active from +8 up or from −8 down;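 note: PC12 cells with 6xCRE LacZ reporter stimulated by forskolin 10 µM; beta-galactosidase reporter signal reflecting CREB driven transcription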
[6] = target: Streptavidin (Streptomyces avidinii) (UniProt P22629); experiment: streptavidin binders on small-molecule microarray, primary screen, artefact control for SMM compound annotation, biophysical, 635/667 nm fluorescence (AID 1147); settings: streptavidin binding, higher = more signal;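 note: signal reflects streptavidin binding to arrayed compounds as a control protein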
Chain of Streptavidin (Streptomyces avidinii) (P22629 whole entry, looked up): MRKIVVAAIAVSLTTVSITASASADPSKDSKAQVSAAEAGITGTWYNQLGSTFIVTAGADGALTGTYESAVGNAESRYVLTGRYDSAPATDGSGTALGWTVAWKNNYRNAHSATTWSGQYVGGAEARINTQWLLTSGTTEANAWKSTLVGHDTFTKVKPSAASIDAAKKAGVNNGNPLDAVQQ

[7] = small-molecule binders of probe aInhba, primary screen, biochemical, small-molecule microarray, 635/667 nm fluorescence (AID 1148); settings: higher = more signal;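 note: score merges 667nm spot fluorescence with signal-to-noise for antibody binding to printed compounds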
[8] = target: Torsin-1A (Homo sapiens) (UniProt O14656); experiment: torsin A binders from cell lysate, primary screen, small-molecule microarray, wild-type, 635/667 nm (AID 1149); settings: COS7 hTOR1A-WT lysate, 635 nm fluorescence, higher = more signal
Chain of Torsin-1A (Homo sapiens) (O14656 whole entry, looked up): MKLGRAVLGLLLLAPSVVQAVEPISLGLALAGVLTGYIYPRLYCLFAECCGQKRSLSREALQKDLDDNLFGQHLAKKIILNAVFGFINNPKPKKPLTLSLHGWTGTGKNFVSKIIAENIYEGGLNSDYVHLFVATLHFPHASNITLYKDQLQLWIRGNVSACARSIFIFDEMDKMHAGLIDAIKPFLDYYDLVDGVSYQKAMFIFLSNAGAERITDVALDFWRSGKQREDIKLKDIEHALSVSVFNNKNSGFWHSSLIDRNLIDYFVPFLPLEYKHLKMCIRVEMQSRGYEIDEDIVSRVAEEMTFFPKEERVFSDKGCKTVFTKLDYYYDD

[9] = target: Torsin-1A (Homo sapiens) (UniProt O14656); experiment: small-molecule binders of mutant TOR1A in lysate, primary screen, cell lysate, small-molecule microarray, COS7 lysate, 635/667 nm fluorescence (AID 1150); settings: COS7 hTOR1A mutant lysate, 635 nm fluorescence, higher = more signal;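 note: score pools 667 nm emission and signal to noise measuring lysate protein binding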
[10] = system: Sonic hedgehog protein (Shh); experiment: small-molecule binders of Shh protein, primary screen, biochemical, small-molecule microarray, 635/667 nm fluorescence (AID 1151); settings: small-molecule microarray binding, 635 nm fluorescence; higher = more signal;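 note: Shh protein binding to compounds spotted on small-molecule microarray slides; score combines spot fluorescence intensity with signal-to-noise across triplicate slides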
[11] = E. coli DRC41 culture turbidity changes, primary screen, E. coli filamentation inducer project, strain DRC41, OD650, 48 h (AID 1152);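 note: E. coli MC1000 strain DRC41 lacking acrAB efflux pump and sulA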; settings: E. coli DRC41 (acrAB sulA), higher = more signal, called active from +8 up or from −8 down
[12] = small-molecule binders of probe aLefty1, primary screen, biochemical, small-molecule microarray, 635/667 nm fluorescence (AID 1153); settings: higher = more signal;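 note: score merges spot fluorescence with signal-to-noise ratio from the scanned slide images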
[13] = PSAC antagonists in infected red cells, primary screen, cell-based, P. falciparum Indochina, OD700, 1 h (AID 1154); settings: P. falciparum Indochina infected RBC osmotic lysis, higher = more signal, called active from +8 up or from −8 down
[14] = PSAC antagonists in infected red cells, primary screen, cell-based, P. falciparum Indochina, OD700, 2 h (AID 1155);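 note: lysis reports solute entry through the parasite surface anion channel PSAC; channel blockers reduce lysis of infected cells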; settings: P. falciparum Indochina infected erythrocytes, osmotic lysis OD700; higher = more signal, called active from +8 up or from −8 down
[15] = osmotic lysis modulators in infected erythrocytes, primary screen, PSAC antagonist project, cell-based, P. falciparum Indochina, OD700, 3 h (AID 1156); settings: higher = more signal, called active from +8 up or from −8 down
[16] = PSAC antagonists in infected red cells, primary screen, cell-based, P. falciparum Indochina, OD700, 18 h (AID 1157); settings: P. falciparum Indochina infected erythrocytes, osmotic lysis OD700, 18 h; higher = more signal, called active from +8 up or from −8 down
[17] = modulators of S6 phosphorylation in cells, primary screen, cell-based, A549, cytoblot, luminescence, serum-stimulated (AID 1158); settings: A549 phospho-S6 cytoblot, 5 h, higher = more signal;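 note: serum-stimulated A549 lung adenocarcinoma cells; signal is phosphorylated S6 detected by cytoblot immunostaining with HRP secondary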
[18] = target: NADPH oxidase 2 (Homo sapiens) (UniProt P04839); experiment: NOX2-dependent H2O2 signal modulators, primary screen, NOX inhibitor project, cell-based, HEK293-NOX2, PMA-stimulated, Amplex Red fluorescence (AID 1159); settings: 45 min, higher = more signal, called active from +8 up or from −8 down; note: test concentration not given here
Chain of NADPH oxidase 2 (Homo sapiens) (P04839 whole entry, looked up): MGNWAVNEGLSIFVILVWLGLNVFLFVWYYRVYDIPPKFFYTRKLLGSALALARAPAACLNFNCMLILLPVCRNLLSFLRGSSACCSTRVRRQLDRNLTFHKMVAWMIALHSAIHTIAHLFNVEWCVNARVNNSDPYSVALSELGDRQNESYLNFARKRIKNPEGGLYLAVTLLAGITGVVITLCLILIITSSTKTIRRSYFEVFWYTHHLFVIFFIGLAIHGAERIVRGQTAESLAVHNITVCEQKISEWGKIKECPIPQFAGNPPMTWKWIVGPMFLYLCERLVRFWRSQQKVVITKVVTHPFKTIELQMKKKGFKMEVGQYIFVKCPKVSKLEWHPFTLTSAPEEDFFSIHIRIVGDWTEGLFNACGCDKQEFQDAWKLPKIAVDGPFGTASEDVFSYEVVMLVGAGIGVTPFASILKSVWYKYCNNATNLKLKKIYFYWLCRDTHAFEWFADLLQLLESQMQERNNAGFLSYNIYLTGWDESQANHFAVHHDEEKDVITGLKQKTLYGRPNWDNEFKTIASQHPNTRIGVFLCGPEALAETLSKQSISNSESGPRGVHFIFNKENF

[19] = target: NADPH oxidase 4 (Homo sapiens) (UniProt Q9NPH5); experiment: NOX4-dependent H2O2 signal modulators, primary screen, NOX inhibitor project, cell-based, HEK293-NOX4, tetracycline-induced, Amplex Red fluorescence (AID 1160); settings: 45 min, higher = more signal, called active from +8 up or from −8 down
Chain of NADPH oxidase 4 (Homo sapiens) (Q9NPH5 whole entry, looked up): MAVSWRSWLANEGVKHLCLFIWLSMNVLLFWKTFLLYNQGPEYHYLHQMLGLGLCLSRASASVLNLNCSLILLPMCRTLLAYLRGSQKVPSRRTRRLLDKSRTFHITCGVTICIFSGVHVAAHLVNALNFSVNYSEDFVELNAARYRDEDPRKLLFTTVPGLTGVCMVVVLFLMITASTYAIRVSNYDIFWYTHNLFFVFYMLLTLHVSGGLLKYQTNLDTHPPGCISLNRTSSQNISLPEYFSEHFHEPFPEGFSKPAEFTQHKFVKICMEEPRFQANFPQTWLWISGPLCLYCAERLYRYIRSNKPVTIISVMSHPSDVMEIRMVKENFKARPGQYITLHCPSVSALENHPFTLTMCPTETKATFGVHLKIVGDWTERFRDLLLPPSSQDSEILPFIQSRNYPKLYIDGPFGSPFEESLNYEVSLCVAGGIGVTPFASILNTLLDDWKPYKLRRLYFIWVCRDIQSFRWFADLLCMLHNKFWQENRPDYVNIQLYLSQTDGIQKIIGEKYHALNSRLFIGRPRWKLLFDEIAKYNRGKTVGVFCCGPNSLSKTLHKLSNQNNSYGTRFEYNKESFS

[20] = target: NADPH oxidase 5 (Homo sapiens) (UniProt Q96PH1); experiment: NOX5-dependent H2O2 signal modulators, primary screen, NOX inhibitor project, cell-based, HEK293-NOX5, Amplex Red fluorescence (AID 1161); settings: HEK293-NOX5, ionomycin, 45 min, higher = more signal
Chain of NADPH oxidase 5 (Homo sapiens) (Q96PH1 whole entry, looked up): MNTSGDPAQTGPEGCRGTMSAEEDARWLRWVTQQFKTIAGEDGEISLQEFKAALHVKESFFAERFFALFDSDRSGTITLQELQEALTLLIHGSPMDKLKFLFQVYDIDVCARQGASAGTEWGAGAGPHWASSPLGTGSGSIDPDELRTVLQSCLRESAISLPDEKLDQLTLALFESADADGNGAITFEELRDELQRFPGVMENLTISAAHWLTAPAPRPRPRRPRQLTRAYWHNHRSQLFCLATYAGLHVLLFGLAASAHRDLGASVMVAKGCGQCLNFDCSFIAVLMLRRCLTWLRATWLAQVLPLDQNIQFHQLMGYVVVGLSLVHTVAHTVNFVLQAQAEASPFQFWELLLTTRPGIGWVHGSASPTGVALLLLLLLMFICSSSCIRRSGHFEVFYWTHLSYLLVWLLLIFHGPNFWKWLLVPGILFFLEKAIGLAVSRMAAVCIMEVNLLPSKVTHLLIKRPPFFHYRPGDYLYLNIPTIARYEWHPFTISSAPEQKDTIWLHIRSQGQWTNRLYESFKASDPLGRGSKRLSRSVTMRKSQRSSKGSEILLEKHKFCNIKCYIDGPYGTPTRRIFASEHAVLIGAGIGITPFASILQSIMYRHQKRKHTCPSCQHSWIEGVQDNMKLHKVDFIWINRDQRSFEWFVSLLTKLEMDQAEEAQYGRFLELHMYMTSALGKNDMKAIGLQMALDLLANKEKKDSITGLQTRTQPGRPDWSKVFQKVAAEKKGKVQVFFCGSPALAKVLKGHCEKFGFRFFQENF

SMILES	composite z-score [1]	z-score [2]	z-score [3]	z-score [4]	z-score [5]	composite z-score [6]	composite z-score [7]	composite z-score [8]	composite z-score [9]	composite z-score [10]	z-score [11]	composite z-score [12]	z-score [13]	z-score [14]	z-score [15]	z-score [16]	z-score [17]	z-score [18]	z-score [19]	z-score [20]
C=CCOC(=O)[C@H]1[C@@H]2C(=O)O[C@@H](c3ccccc3)[C@@H](c3ccccc3)N2[C@@H](c2ccc(OCCOC(=O)[C@H]3C[C@H]4C(=O)N[C@@H](CC(C)C)C(=O)N4[C@H]3c3ccc(O)cc3)cc2)[C@]12C(=O)Nc1ccc(I)cc12	0.931	-0.289 (inactive)	-0.829 (inactive)	-0.122 (inactive)	0.535 (inactive)	0.335	-0.0695	1.45	1.45	2.31	-1.1 (inactive)	0.0839	-0.414 (inactive)	0.739 (inactive)	-0.483 (inactive)	0.47 (inactive)	-0.182	1.82 (inactive)	0.43 (inactive)	0.982
CN(C)CCCNC(=O)[C@@]1(c2ccc([N+](=O)[O-])cc2)CC(=O)N(C2CCCCC2)[C@@H]1c1ccc(CO)cc1I	-0.107	-5.87 (inactive)	0.262 (inactive)	0.378 (inactive)	0.519 (inactive)	0.71	-0.016	0.343	0.306	0.279	-2.09 (inactive)	0.0824	14.8 (active)	1.44 (inactive)	-2.81 (inactive)	0.037 (inactive)	-1.78	-8.16 (active)	-2.52 (inactive)	0.205
C=C[C@H](COC(C)=O)N(C(=O)OC(C)(C)C)S(=O)(=O)c1ccc(Br)cc1	0.77	-0.121 (inactive)	-0.41 (inactive)	0.652 (inactive)	1.66 (inactive)	0.304	0.898	0.446	0.31	0.457	1.34 (inactive)	0.312	0.874 (inactive)	-0.141 (inactive)	-0.301 (inactive)	0.0544 (inactive)	0.314	0.406 (inactive)	0.356 (inactive)	-0.772
CCCCC(=C=CC[C@@H](O)c1ccccc1OCCO)CCO	-0.235	-0.717 (inactive)	-0.0652 (inactive)	17.8 (active)	0.905 (inactive)	-0.488	0.0173	-0.873	0.286	0.134	0.086 (inactive)	0.0752	9.77 (active)	0.899 (inactive)	0.631 (inactive)	0.576 (inactive)	0.289	-0.0172 (inactive)	-0.742 (inactive)	-1.71
